Test results reported in PubChem BioAssay (NCATS).
Records with an inconclusive call do not appear. Activity calls are given as the source filed them. The call rests on the fitted dose curve; in most records, active means well fitted curve in the direction sought with a large enough effect; inconclusive means small, poorly fitted or top-dose-only effect, or another doubt; inactive means no such curve, though single readings can be large; an effect the other way counts as inactive or inconclusive.

Legend:
[1] = biological target: Cellular tumor antigen p53 (Homo sapiens) (UniProt P04637); experiment: Primary qHTS for small molecule compounds that upregulate eGFP-tagged delta133p53alpha (in N-terminal) cells. (AID 2060322); conditions: NCI-H358 eGFP-delta133p53alpha fluorescence, 24 h; activation: hits give high values;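 further: cells pre-induced with doxycycline then dosed without doxycycline; series mostly up to about 56 µM; 0% = DMSO vehicle and 100% = reference activator; nearly all actives have a fitted effect of over 75% in size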
Outline: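 NCI-H358 cells pre-induced 24 h with 10 ng/ml doxycycline for eGFP-delta133p53alpha, plated dox-free and exposed 24 h at 37C to titrated compounds. Fixed, Hoechst-stained; gated GFP peak intensity by laser scanning cytometry, normalized to DMSO (0%) and 57.5 uM 5-azacytidine (100%).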

[2] = biological target: Aldehyde dehydrogenase, mitochondrial (Homo sapiens) (UniProt P05091); experiment: qHTS for Inhibitors of the Aldehyde Dehydrogenase Family (ALDH2) Primary screen (AID 2061308);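 further: plate controls were vehicle for no effect and reference inhibitor for full effect; nearly all actives have a fitted effect of over 55% in size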
[3] = biological target: Retinaldehyde dehydrogenase 3 (Homo sapiens) (UniProt P47895); experiment: qHTS for Inhibitors of the Aldehyde Dehydrogenase Family (ALDH1A3) Primary screen (AID 2061315);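 further: plate controls were DMSO vehicle for no effect and reference inhibitor for full effect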

Sequence of Cellular tumor antigen p53 (Homo sapiens) (P04637 whole entry, looked up): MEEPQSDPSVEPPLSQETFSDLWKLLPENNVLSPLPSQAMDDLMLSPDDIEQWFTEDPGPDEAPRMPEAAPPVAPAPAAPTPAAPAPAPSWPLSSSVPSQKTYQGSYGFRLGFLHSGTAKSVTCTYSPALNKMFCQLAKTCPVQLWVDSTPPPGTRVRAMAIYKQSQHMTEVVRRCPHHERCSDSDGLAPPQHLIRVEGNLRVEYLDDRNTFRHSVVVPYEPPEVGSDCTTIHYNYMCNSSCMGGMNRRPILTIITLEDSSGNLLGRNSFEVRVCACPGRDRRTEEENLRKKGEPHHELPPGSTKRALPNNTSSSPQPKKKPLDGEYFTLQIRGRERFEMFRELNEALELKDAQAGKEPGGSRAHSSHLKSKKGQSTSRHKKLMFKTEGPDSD

C=C1/C(=C/C=C2\CCC[C@]3(C)[C@@H]([C@@H](C)OCCC(O)(CC)CC)CC[C@@H]23)C[C@@H](O)C[C@@H]1O
inactive: activation [1] -5% | Potency [2] | Potency [3]

CC(C(=O)O)C1CCC2(C)C3C(=O)C=C4C(CCC(=O)C4(C)C)C3(C)CCC12C (stereo not drawn)
inactive: activation [1] -15.2% | Potency [2] | Potency [3]

C[C@@H]1C[C@@H](O)[C@@]23CO[C@]2(CO)CCC[C@@H]3[C@@]12C[C@@H](c1ccoc1)OC2=O
inactive: activation [1] 24.4% | Potency [2] | Potency [3]

COC1CC(O[C@H]2CC[C@@]3(C)C(=CC[C@]4(O)C3[C@H](O)[C@@H](O)[C@]3(C)[C@@H]([C@H](C)O)CC[C@@]34O)C2)OC(C)C1OC1CC(OC)C(OC2CC(OC)C(OC3OC(C)C(OC4OC(CO)C(O)C(O)C4O)C(OC)C3O)C(C)O2)C(C)O1 (stereo partly drawn)
inactive: activation [1] -4.58% | Potency [2] | Potency [3]

COC(=O)c1ccnc(-c2cc(C(=O)Nc3ccc(C4(N)CC4)cc3)ccn2)c1
inactive: activation [1] 1.67% | Potency [2] | Potency [3]

C/C=C1/C[N+](C)([O-])C2Cc3c([nH]c4ccccc34)C(=O)CC1C2C(=O)OC (stereo not drawn)
inactive: activation [1] -9.82% | Potency [2] | Potency [3]

O=C(OC1C=C(CO)C2C(OC3OC(CO)C(O)C(O)C3O)OC=CC12)c1ccc(O)cc1 (stereo not drawn)
inactive: activation [1] -16% | Potency [2] | Potency [3]

COC(=O)C1=CO[C@@H](O[C@@H]2O[C@H](CO)[C@@H](O)[C@H](O)[C@H]2O)[C@H]2[C@@H]1C=C[C@@]21C=C([C@H](C)O)C(=O)O1
inactive: activation [1] 13.4% | Potency [2] | Potency [3]

C/C=C1\[C@H](O[C@@H]2O[C@H](CO)[C@@H](O)[C@H](O)[C@H]2O)OC=C(C(=O)OC)[C@H]1CC(=O)O
inactive: activation [1] 3.82% | Potency [2] | Potency [3]

CC12CCC(OC3OC(CO)C(O)C(O)C3OC3OC(CO)C(O)C(O)C3O)CC1CCC1C2CCC2(C)/C(=C3/COC(=O)C3)CCC12O (stereo not drawn)
inactive: activation [1] -0.763% | Potency [2] | Potency [3]

CC1(C)CCCC2(C)C3=C(C(=O)OC3O)C(O)CC12 (stereo not drawn)
inactive: activation [1] 9.92% | Potency [2] | Potency [3]

CC1(C)C[C@@H]2[C@H](C1)[C@@]1(C)C[C@]13C(O)OC[C@]3(O)[C@H]2O (stereo partly drawn)
inactive: activation [1] 6.25% | Potency [2] | Potency [3]

C1CCC[C@H]2CCCN3CC[C@@H](CCCCCC[C@@H]4CCCN5CC[C@@H](CC1)O[C@@H]45)O[C@@H]23
inactive: activation [1] -4.33% | activity change, negative = inhibition [2] 3.01% [at 0.092 µM] | activity change, negative = inhibition [3] -7.72% [at 0.092 µM]

C=C(C(=O)OC)C1C(O)CC2(C)C(O)CCC(=O)C2C1O (stereo not drawn)
inactive: activation [1] -15.3% | Potency [2] | Potency [3]

COc1cc(-c2cccc(O)c2)cc2c1OCO2
inactive: activation [1] 2.68% | Potency [2] | Potency [3]

CC1=CC23[C@H](C=C(C(=O)O)[C@@H]2COC(=O)[C@]3(O)CO)[C@@H]1C (stereo partly drawn)
inactive: activation [1] -6.87% | Potency [2] | Potency [3]

NC(=O)c1csc(C2OC(CO)C(O)C2O)n1 (stereo not drawn)
inactive: activation [1] -7% | Potency [2] | Potency [3]

CN1C(=O)c2ccccc2NC(=O)[C@]12O[C@@H]2c1cccc(O)c1
inactive: activation [1] -1.53% | Potency [2] | Potency [3]

OC[C@H]1O[C@@H](OCCc2ccccc2)[C@H](O[C@@H]2OC[C@@H](O)[C@H](O)[C@H]2O)[C@@H](O)[C@@H]1O
inactive: activation [1] -11.5% | Potency [2] | Potency [3]

C=C1CCC(OC(C)=O)C2(C)CC3OC(=O)C(C)=C3CC12 (stereo not drawn)
inactive: activation [1] -0.763% | Potency [2] | Potency [3]

COc1cc(O)cc(OC2OC(CO)C(O)C(O)C2O)c1 (stereo not drawn)
inactive: activation [1] 21.4% | Potency [2] | Potency [3]

CC(=O)OCC(=O)Nc1cc(C#N)cc(NC(=O)COC(C)=O)c1Cl
inactive: activation [1] 2.33% | Potency [2] | Potency [3]

CC1=C(CC/C(C)=C/C(=O)O)[C@@]2(C)CCCC(C)(C)C2CC1=O (stereo partly drawn)
inactive: activation [1] 6.25% | Potency [2] | Potency [3]

C=C1CCC2C(C)(C(=O)O)CCCC2(C)C1CC/C(=C\CO)CO (stereo not drawn)
inactive: activation [1] 3.57% | Potency [2] | Potency [3]

C[C@@H]1C(=O)O[C@H]2C[C@]34[C@H]5C[C@@H](C(C)(C)C)[C@]36[C@@H](OC(=O)[C@H]6O)O[C@]4(C(=O)O5)[C@]21O
inactive: activation [1] -22.1% | Potency [2] | Potency [3]

COC(=O)C(C)C1CCC2(C)C(=O)C=CC(C)(O)C2C1O (stereo not drawn)
inactive: activation [1] 26% | Potency [2] | Potency [3]
